Measured values taken from PubChem BioAssay (EPA / NIEHS).
Active and inactive are the calls of the source. The calls were made as follows: active = hit-call score of the fitted dose curve at least 0.9, where 1 is the maximum; inactive = score below 0.9.

Legend:
[1] = ATG_GLI_CIS: Attagene CIS-FACTORIAL HepG2 Assay for human Zinc Finger Protein GLI1 (AID 2282945); conditions: HepG2, Attagene cis-factorial reporter mRNA, GLI element; actives raise or lower the signal
Outline: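 HepG2 cells transiently transfected with cis-promoter multiplexed reporter units report endogenous transcription factor activity. After 24 h chemical exposure, reporter mRNA was quantified by RT-PCR, 6-FAM labelling, HpaI digestion and capillary electrophoresis, with bidirectional fitting against DMSO.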

[2] = ATG_GRE_CIS: Attagene CIS-FACTORIAL HepG2 Assay for human Glucocorticoid Response Elements (GRE) (AID 2282947); conditions: HepG2 GRE cis-reporter, Attagene multiplex mRNA; actives raise or lower the signal
Outline: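 HepG2 cells transiently transfected with multiple cis-promoter reporter units measure endogenous TF activity; 24 h compound exposure. Reporter mRNA quantified by RT-PCR, FAM labelling, HpaI digestion and capillary electrophoresis; bidirectional fit vs DMSO baseline.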

[3] = ATG_ISRE_CIS: Attagene CIS-FACTORIAL HepG2 Assay for human Interferon Regulatory Factor 1 (IRF1) binding to an Interferon-Stimulated Response Element (ISRE) (AID 2282948); conditions: HepG2 ISRE cis-reporter (Attagene), mRNA transcription readout; actives raise or lower the signal
Outline: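 Cell-based cis-reporter assay; HepG2; 24 h exposure; reporter mRNA by RT-PCR plus capillary electrophoresis fluorescence; activity in either direction scored relative to DMSO.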

[4] = ATG_M_32_CIS: Attagene CIS-FACTORIAL HepG2 Assay for M32 Transcription Factor (Internal Marker) (AID 2282949); conditions: HepG2 Attagene cis-factorial M32 reporter, mRNA; actives raise or lower the signal;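 also: background control marker of the multiplexed CIS panel rather than a real target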
Outline: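 Internal background marker read-out: RT-PCR/capillary electrophoresis fluorescence of reporter transcripts from transiently transfected HepG2 cells after 24 h chemical exposure. Activity fitted bidirectionally relative to DMSO negative control.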

[5] = ATG_M_06_CIS: Attagene CIS-FACTORIAL HepG2 Assay for M06 Transcription Factor (Internal Marker) (AID 2282950); conditions: HepG2 Attagene CIS-FACTORIAL M06 internal marker reporter; actives raise or lower the signal
Outline: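 Terse: HepG2, transient MRTU transfection (FuGene 6), 24 h dosing; total RNA, oligo(dT) RT, PCR, FAM label, HpaI cut, capillary electrophoresis; bidirectional fit vs DMSO baseline; background-control endpoint.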

[6] = target: Hypoxia-inducible factor 1-alpha (Homo sapiens) (UniProt Q16665); test: ATG_HIF1a_CIS: Attagene CIS-FACTORIAL HepG2 Assay for human Hypoxia Inducible Factor 1 (HIF1A) (AID 2282951); conditions: HepG2 Attagene cis-factorial HIF1a reporter transcription; actives raise or lower the signal
Sequence of Hypoxia-inducible factor 1-alpha (Homo sapiens) (Q16665 whole entry, looked up): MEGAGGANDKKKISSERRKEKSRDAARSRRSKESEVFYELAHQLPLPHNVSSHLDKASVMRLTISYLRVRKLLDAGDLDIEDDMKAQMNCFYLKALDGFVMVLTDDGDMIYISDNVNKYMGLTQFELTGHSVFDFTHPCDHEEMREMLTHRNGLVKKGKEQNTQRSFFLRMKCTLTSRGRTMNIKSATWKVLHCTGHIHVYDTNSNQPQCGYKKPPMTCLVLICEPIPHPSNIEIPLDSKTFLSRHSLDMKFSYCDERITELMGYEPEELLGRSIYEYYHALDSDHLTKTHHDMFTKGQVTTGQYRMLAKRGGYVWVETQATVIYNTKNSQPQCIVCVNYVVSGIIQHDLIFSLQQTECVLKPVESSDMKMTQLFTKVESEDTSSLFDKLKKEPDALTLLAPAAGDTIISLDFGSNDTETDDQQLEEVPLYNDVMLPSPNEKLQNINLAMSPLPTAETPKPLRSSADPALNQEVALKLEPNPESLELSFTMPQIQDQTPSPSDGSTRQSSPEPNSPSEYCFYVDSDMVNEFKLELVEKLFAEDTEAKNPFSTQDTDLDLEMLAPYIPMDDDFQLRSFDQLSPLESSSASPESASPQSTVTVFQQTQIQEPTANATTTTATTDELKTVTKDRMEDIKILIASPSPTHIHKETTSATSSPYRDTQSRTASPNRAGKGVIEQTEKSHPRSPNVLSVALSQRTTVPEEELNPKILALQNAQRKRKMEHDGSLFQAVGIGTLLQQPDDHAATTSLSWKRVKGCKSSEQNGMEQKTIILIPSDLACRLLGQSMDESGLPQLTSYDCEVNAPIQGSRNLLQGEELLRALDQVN
Outline: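 HepG2 cells transiently transfected with multiple cis-regulated reporter transcription units measure endogenous transcription factor activity. After 24 h exposure, reporter mRNA is quantified by RT-PCR with 6-FAM labelling, HpaI digestion and capillary electrophoresis. Bidirectional fitting against DMSO.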

[7] = target: Hepatocyte nuclear factor 6 (Homo sapiens) (UniProt Q9UBC0); test: ATG_HNF6_CIS: Attagene CIS-FACTORIAL HepG2 Assay for human Hepatocyte Nuclear Factor 6 (HNF6) (AID 2282952); conditions: HepG2 Attagene cis-factorial HNF6 reporter transcription; actives raise or lower the signal
Sequence of Hepatocyte nuclear factor 6 (Homo sapiens) (Q9UBC0 whole entry, looked up): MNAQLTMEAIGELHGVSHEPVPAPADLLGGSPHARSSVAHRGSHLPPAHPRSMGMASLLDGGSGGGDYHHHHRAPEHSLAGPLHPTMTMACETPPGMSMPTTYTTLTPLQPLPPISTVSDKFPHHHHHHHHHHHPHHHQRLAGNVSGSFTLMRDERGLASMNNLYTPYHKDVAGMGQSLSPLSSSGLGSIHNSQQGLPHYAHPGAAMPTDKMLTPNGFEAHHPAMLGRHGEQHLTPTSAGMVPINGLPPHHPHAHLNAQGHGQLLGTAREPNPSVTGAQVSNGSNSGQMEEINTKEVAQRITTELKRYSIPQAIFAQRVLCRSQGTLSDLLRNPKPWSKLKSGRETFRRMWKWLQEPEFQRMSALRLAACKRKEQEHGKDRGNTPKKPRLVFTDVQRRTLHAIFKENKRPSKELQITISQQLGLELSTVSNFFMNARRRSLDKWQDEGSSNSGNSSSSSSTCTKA
Outline: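 HepG2 cells transiently transfected with cis-element-driven multiple reporter transcription units, dosed 24 h; reporter mRNA quantified by RT-PCR, FAM primer extension, HpaI digestion and capillary electrophoresis; bidirectional fit versus DMSO baseline.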

[8] = target: Heat shock factor protein 1 (Homo sapiens) (UniProt Q00613); test: ATG_HSE_CIS: Attagene CIS-FACTORIAL HepG2 Assay for human Heat Shock Transcription Factor 1 (HSE) (AID 2282953); conditions: HepG2 HSE cis-reporter, Attagene RNA transcription; actives raise or lower the signal
Sequence of Heat shock factor protein 1 (Homo sapiens) (Q00613 whole entry, looked up, the tested form may be a part): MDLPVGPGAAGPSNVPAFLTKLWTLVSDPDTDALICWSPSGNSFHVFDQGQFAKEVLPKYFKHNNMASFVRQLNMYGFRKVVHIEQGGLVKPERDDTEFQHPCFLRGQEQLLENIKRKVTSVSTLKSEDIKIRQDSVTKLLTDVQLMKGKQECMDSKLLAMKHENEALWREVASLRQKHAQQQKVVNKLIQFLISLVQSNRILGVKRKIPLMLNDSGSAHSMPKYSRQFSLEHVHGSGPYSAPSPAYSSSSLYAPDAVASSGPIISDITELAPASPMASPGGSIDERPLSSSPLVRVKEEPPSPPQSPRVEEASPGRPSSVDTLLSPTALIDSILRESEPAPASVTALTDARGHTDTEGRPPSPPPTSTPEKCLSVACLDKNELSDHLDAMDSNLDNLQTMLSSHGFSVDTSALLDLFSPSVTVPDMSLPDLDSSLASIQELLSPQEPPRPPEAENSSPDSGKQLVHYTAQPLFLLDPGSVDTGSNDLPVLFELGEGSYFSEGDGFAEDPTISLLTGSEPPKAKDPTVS
Outline: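 Read-out: fluorescence of reporter-specific RT-PCR fragments separated by capillary electrophoresis. HepG2 carrying transfected cis-element reporter units; 24 h dosing; activity fitted in both directions relative to DMSO baseline.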

[9] = ATG_MRE_CIS: Attagene CIS-FACTORIAL HepG2 Assay for human Metal Responsive Element (MRE) (AID 2282954); conditions: HepG2 MRE cis-reporter transcription, Attagene multiplex; actives raise or lower the signal
Outline: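 HepG2 cells transiently transfected with multiple cis-element reporter units measure endogenous MTF1-driven transcription. After 24 h compound exposure, reporter mRNA is quantified by RT-PCR with 6-FAM labelling, HpaI digestion and capillary electrophoresis; bidirectional fits versus DMSO.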

[10] = ATG_PBREM_CIS: Attagene CIS-FACTORIAL HepG2 Assay for human Phenobarbital-responsive Enhancer Module (PBREM) (AID 2282955); conditions: HepG2 PBREM cis-reporter, Attagene multiplexed transcription; actives raise or lower the signal
Outline: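 HepG2 cells transiently transfected with multiple cis-regulated reporter units measure endogenous transcription factor activity; 24 h compound exposure. Reporter mRNA quantified by RT-PCR, fluorescent labelling, HpaI digestion and capillary electrophoresis; bidirectional fit versus DMSO.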

[11] = target: Paired box protein Pax-6 (Homo sapiens) (UniProt P26367); test: ATG_Pax6_CIS: Attagene CIS-FACTORIAL HepG2 Assay for human Paired Box 6 (PAX6) (AID 2282956); conditions: HepG2 CIS-FACTORIAL PAX6 reporter transcription, RNA readout; actives raise or lower the signal
Sequence of Paired box protein Pax-6 (Homo sapiens) (P26367 whole entry, looked up): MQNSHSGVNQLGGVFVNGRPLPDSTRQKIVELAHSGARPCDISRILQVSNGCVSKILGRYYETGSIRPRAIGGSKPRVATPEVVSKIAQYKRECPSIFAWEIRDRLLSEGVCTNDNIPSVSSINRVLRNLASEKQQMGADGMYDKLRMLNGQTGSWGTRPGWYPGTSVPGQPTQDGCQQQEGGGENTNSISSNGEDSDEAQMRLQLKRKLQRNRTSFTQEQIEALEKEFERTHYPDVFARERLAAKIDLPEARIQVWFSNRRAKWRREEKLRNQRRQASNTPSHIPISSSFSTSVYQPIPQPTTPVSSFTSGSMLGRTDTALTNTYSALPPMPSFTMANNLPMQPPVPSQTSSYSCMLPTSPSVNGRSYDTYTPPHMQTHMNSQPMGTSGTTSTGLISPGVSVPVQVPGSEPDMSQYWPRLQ
Outline: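 Multiplexed cis-reporter HepG2 system; 24 h treatment; reporter mRNA read by RT-PCR/CE fluorescence; bidirectional fit vs DMSO.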

[12] = ATG_PXRE_CIS: Attagene CIS-FACTORIAL HepG2 Assay for human Pregnane X Receptor Element (PXRE) (AID 2282957); conditions: HepG2 Attagene CIS-FACTORIAL PXRE reporter, mRNA; actives raise or lower the signal
Outline: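 HepG2 cells transiently transfected with cis-regulated multiple reporter transcription units; endogenous factor activity measured as reporter mRNA 24 h after dosing. RT-PCR, fluorescent primer extension, HpaI digestion, capillary electrophoresis; bidirectional fit versus DMSO baseline.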

[13] = ATG_PPRE_CIS: Attagene CIS-FACTORIAL HepG2 Assay for human Peroxisome Proliferator-activated Response Element (PPRE) (AID 2282958); conditions: HepG2 PPRE cis-element reporter, Attagene transcription factor profiling; actives raise or lower the signal
Outline: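 HepG2 cells are transiently transfected with multiplexed cis-promoter reporter units to report endogenous PPAR activity. After 24 h dosing, reporter mRNA is read by RT-PCR and capillary electrophoresis. Fitting is bidirectional against DMSO.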

[14] = ATG_RORE_CIS: Attagene CIS-FACTORIAL HepG2 Assay for human RAR-related Orphan Receptor Element (RORE) (AID 2282959); conditions: HepG2 Attagene cis-factorial RORE reporter, mRNA; actives raise or lower the signal
Outline: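 HepG2 cells carrying transiently transfected cis-regulated reporter units; RORE-driven reporter mRNA quantified 24 h post-dosing by RT-PCR, 6-FAM primer extension, HpaI digestion and capillary electrophoresis. Bidirectional fit versus DMSO.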

[15] = ATG_Sox_CIS: Attagene CIS-FACTORIAL HepG2 Assay for human SRY-box transcription factor (SOX) (AID 2282960); conditions: HepG2 Attagene cis-factorial SOX reporter, mRNA; actives raise or lower the signal
Outline: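 HepG2 cells transiently transfected with multiple cis-regulated reporter units, then dosed for 24 h. Reporter mRNA quantified by RT-PCR, fluorescent labelling, HpaI digestion and capillary electrophoresis; bidirectional fit versus DMSO.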

[16] = target: Transcription factor Sp1 (Homo sapiens) (UniProt P08047); test: ATG_Sp1_CIS: Attagene CIS-FACTORIAL HepG2 Assay for human Specificity Protein 1 (Sp1) (AID 2282961); conditions: HepG2 Sp1 cis-reporter transcription, actives raise or lower the signal
Sequence of Transcription factor Sp1 (Homo sapiens) (P08047 whole entry, looked up): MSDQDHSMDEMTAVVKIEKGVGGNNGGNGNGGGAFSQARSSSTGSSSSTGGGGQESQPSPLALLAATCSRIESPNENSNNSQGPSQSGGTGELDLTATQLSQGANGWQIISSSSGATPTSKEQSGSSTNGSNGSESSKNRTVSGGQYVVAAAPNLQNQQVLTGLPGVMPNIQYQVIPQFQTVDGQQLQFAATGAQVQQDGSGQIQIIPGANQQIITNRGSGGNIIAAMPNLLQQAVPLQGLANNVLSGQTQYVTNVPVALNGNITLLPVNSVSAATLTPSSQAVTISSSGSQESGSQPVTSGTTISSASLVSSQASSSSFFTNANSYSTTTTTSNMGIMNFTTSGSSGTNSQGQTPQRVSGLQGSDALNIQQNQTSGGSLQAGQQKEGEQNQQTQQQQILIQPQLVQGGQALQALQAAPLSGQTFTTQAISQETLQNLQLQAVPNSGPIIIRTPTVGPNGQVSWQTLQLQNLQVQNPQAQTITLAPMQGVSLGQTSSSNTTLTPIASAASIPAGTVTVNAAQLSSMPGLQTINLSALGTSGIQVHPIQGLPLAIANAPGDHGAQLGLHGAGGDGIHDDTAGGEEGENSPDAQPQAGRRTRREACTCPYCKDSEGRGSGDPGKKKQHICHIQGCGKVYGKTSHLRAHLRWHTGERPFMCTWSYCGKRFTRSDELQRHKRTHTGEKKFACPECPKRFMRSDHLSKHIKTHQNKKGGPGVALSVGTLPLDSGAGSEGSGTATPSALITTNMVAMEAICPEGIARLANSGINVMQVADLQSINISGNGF
Outline: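 HepG2 cells transiently transfected with multiplexed cis-regulated reporter constructs, chemical exposure 24 h. Reporter mRNA quantified by RT-PCR with capillary electrophoresis; bidirectional fit relative to DMSO.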

[17] = ATG_SREBP_CIS: Attagene CIS-FACTORIAL HepG2 Assay for human Sterol Regulatory Element Binding (SREBP) (AID 2282962); conditions: HepG2 Attagene cis-factorial SREBP reporter, mRNA; actives raise or lower the signal
Outline: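 mRNA induction of transfected cis-promoter reporters in HepG2 cells, 24 h post-dose. Detection: RT-PCR with 6-FAM-labelled products, HpaI digest, capillary electrophoresis. DMSO served as negative control and baseline.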

[18] = target: Signal transducer and activator of transcription 3 (Homo sapiens) (UniProt P40763); test: ATG_STAT3_CIS: Attagene CIS-FACTORIAL HepG2 Assay for human Signal Transducer and Activator of Transcription 3 (STAT3) (AID 2282963); conditions: HepG2, Attagene cis-factorial STAT3 reporter transcription; actives raise or lower the signal
Sequence of Signal transducer and activator of transcription 3 (Homo sapiens) (P40763 whole entry, looked up): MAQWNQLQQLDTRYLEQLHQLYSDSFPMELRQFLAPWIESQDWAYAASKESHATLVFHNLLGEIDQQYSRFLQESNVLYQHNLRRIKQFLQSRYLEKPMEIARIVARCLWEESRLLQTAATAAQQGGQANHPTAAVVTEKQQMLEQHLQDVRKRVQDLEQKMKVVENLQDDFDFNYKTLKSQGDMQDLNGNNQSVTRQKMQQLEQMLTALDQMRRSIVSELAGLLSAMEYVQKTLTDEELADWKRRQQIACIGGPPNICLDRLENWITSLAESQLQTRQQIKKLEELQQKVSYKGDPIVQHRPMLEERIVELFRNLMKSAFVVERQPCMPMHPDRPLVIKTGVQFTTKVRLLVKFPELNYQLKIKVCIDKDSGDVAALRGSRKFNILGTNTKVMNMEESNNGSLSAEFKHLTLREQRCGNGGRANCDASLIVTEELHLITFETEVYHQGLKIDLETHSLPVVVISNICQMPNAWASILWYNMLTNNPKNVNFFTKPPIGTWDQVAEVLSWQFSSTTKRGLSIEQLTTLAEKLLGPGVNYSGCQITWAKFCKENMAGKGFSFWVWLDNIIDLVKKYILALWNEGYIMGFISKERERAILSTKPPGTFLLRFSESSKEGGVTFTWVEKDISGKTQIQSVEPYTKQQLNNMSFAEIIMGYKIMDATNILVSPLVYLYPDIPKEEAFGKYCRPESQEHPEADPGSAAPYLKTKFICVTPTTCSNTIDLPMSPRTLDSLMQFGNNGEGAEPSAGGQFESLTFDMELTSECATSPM
Outline: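 HepG2 cells transiently transfected with cis-element-driven multiple reporter transcription units; after 24 h chemical exposure, reporter mRNA measured by RT-PCR, 6-FAM primer-extension labelling, HpaI digestion and capillary electrophoresis. Bidirectional fitting versus DMSO baseline.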

[19] = ATG_TA_CIS: Attagene CIS-FACTORIAL HepG2 Assay for human TA Basal Promoter (AID 2282964); conditions: HepG2 Attagene CIS-factorial TA basal promoter reporter; actives raise or lower the signal
Outline: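 Transfected HepG2, 24 h compound exposure; RNA → RT-PCR → FAM primer extension → HpaI cut → CE fluorescence. Gain/loss-of-signal fitted against DMSO negative control. Background-control readout.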

Which results are given for `Nc1ccc(O)c([N+](=O)[O-])c1`?
outcome [1]: inactive; outcome [2]: inactive; outcome [3]: inactive; outcome [4]: inactive; outcome [5]: inactive; outcome [6]: inactive; outcome [7]: inactive; outcome [8]: inactive; outcome [9]: inactive; outcome [10]: inactive; outcome [11]: inactive; outcome [12]: inactive; outcome [13]: inactive; outcome [14]: inactive; outcome [15]: inactive; outcome [16]: inactive; outcome [17]: inactive; outcome [18]: inactive; outcome [19]: inactive

With `CCCCOC(=O)C(C)CC` (stereo not given) as the compound, how does the outcome [1] read?
Its outcome is “inactive”.

And the outcome [2]?
The outcome was “inactive”.

What about the outcome [3] of the same compound?
The outcome was “inactive”.

What about the outcome [4] of the same compound?
Its outcome is “inactive”.

And the outcome [5]?
The outcome was “inactive”.

What about the outcome [6] of the same compound?
The outcome was “inactive”.

What about the outcome [7] of the same compound?
The outcome was “inactive”.

And the outcome [8]?
The outcome was “inactive”.

What about the outcome [9] of the same compound?
Its outcome is “inactive”.

And the outcome [10]?
Its outcome is “inactive”.

What about the outcome [11] of the same compound?
The outcome was “inactive”.

And the AC50 [12]?
Its AC50 is 27.1 µM (active).

What about the outcome [14] of the same compound?
The outcome was “inactive”.

And the outcome [15]?
The outcome was “inactive”.

What about the outcome [16] of the same compound?
Its outcome is “inactive”.

What about the outcome [17] of the same compound?
The outcome was “inactive”.

What about the outcome [18] of the same compound?
Its outcome is “inactive”.

And the outcome [19]?
Its outcome is “inactive”.

With `C=C(C)C(=O)OCCOC(=O)C(=C)C` as the compound, how does the outcome [1] read?
Its outcome is “inactive”.

And the outcome [2]?
Its outcome is “inactive”.

What about the outcome [3] of the same compound?
Its outcome is “inactive”.

And the outcome [4]?
The outcome was “inactive”.

And the outcome [5]?
The outcome was “inactive”.

And the outcome [6]?
The outcome was “inactive”.

And the outcome [7]?
The outcome was “inactive”.

What about the outcome [8] of the same compound?
Its outcome is “inactive”.

What about the outcome [9] of the same compound?
The outcome was “inactive”.

And the outcome [10]?
Its outcome is “inactive”.

What about the outcome [11] of the same compound?
The outcome was “inactive”.

What about the outcome [12] of the same compound?
The outcome was “inactive”.

And the outcome [13]?
Its outcome is “inactive”.

What about the outcome [14] of the same compound?
The outcome was “inactive”.

And the outcome [15]?
The outcome was “inactive”.

And the outcome [16]?
Its outcome is “inactive”.

And the outcome [17]?
The outcome was “inactive”.

What about the outcome [18] of the same compound?
The outcome was “inactive”.

What about the outcome [19] of the same compound?
The outcome was “inactive”.

For `CCCCCCCCCC(C)=O`, which outcome [1] is on record?
Its outcome is “inactive”.

And the outcome [2]?
Its outcome is “inactive”.

And the outcome [3]?
The outcome was “inactive”.

And the outcome [4]?
Its outcome is “inactive”.

What about the outcome [5] of the same compound?
The outcome was “inactive”.

And the outcome [6]?
Its outcome is “inactive”.

What about the outcome [7] of the same compound?
The outcome was “inactive”.

And the outcome [8]?
The outcome was “inactive”.

And the outcome [9]?
Its outcome is “inactive”.

What about the outcome [10] of the same compound?
Its outcome is “inactive”.

What about the outcome [11] of the same compound?
The outcome was “inactive”.

What about the outcome [12] of the same compound?
The outcome was “inactive”.

And the outcome [13]?
Its outcome is “inactive”.

And the outcome [14]?
The outcome was “inactive”.

What about the outcome [15] of the same compound?
The outcome was “inactive”.

And the outcome [16]?
Its outcome is “inactive”.

What about the outcome [17] of the same compound?
The outcome was “inactive”.

And the outcome [18]?
Its outcome is “inactive”.

What about the outcome [19] of the same compound?
Its outcome is “inactive”.
